# Sampled rows, rich in hits. Any-hit rate of the full collection: about 21%.
# Pf growth 48h – inhibits P. falciparum growth in the first generation, 48 h | P. falciparum luciferase growth in erythrocytes, 48 h | Potency, µM (top dose mostly 28.7 µM), for inactives: at the highest dose activity change, negative = inhibition, usual class: inhibitors | 310,000 compounds, 5.9% hits | AID 504832; note: potency is the fitted concentration of half-maximal effect; % is set by controls: 0 for no effect and ±100 for the full control effect
#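 Erythrocytes infected with P. falciparum carrying an integrated firefly luciferase reporter (2% hematocrit, 0.1% parasitemia final) were exposed to compounds in RPMI 1640 with 0.5% Albumax at 37 C, 5% CO2. Growth inhibition was scored as reduced luminescence.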
# HCV inhibitor – blocks hepatitis C virus; AID 651820; Potency, µM (highest dose often 41.8 µM), without a hit: at the highest dose activity change, negative = inhibition, hits mostly inhibitors; Huh7.5.1 HCVcc-Cre infection, luciferase reporter, 44 h; 340,000 compounds, 3.4% hits; note: potency is the fitted concentration of half-maximal effect; % is set by controls: 0 for no effect and ±100 for the full control effect
#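 HCVcc-Cre virus at an moi near 0.5 was added right after compound to cells cultured 4 h from seeding (1,000 cells/well). Luciferase activity was determined 44 h later, 15 min after substrate addition at RT.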
# CHX counter – counter-screen for Shiga toxin inhibitors: cycloheximide protein synthesis inhibition; cell reporter, cycloheximide protein synthesis inhibition counterscreen; max response, %; 300,000 compounds, 12% hits; AID 2314; in the data active = max response mostly above about 13%, no sharp cut-off; inactive = mostly below about 14%; note: read at 38.3 µM for the half of the compounds with a filed dose; 0% is about no effect
# Shiga inhibitor – Shiga toxin inhibition; Vero cells, Shiga toxin protein synthesis inhibition reporter; inhibition, % at 38.7 µM; 290,000 compounds, 9.2% hits; AID 2315; in the data active = inhibition mostly above about 28%, no sharp cut-off; inactive = mostly below about 43%; note: 0% is about no effect
# HCMV antiviral – inhibitors of human cytomegalovirus; HFF cells, HCMV-luciferase reporter, 72 h; stronger effect = lower value; activity change, negative = inhibition, % at 57.5 µM; 410,000 compounds, 4.5% hits; AID 1259415; in the data active = activity change below about -60%; inconclusive = no clear call, values can overlap the other calls; inactive = above about -39%; note: % is set by controls: 0 for no effect and ±100 for the full control effect
#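 Luciferase read-out from HCMV-luciferase-infected HFFs (MOI 1 PFU/cell) 72 h post infection at 37C; compounds added after 16 h cell attachment; activity normalized between buffer-only basal and Salinomycin (10uM) inhibitor controls.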
# Pf growth 96h – P. falciparum growth inhibition at 96 hours; P. falciparum luciferase reporter growth, 96 h; Potency, µM (doses to about 28.7 µM), for inactives: top-dose activity change, negative = inhibition, usual class: inhibitors; 320,000 compounds, 6.9% hits; AID 504834; note: potency is the fitted concentration of half-maximal effect; % is set by controls: 0 for no effect and ±100 for the full control effect
#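 P. falciparum expressing integrated firefly luciferase grown in erythrocytes (2% hematocrit, 0.05% parasitemia final) with compounds for 96 hours at 37 C, 5% CO2. Growth inhibition read as loss of luminescence after adding luciferase detection reagent.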
# * = called active by the depositor; u = inconclusive; x = no result shown; ! = not active in a repeat. Unless noted, calls come from the whole dose curve; as a rule, active = well fitted inhibition curve with a large enough effect; inconclusive = small, poorly fitted or top-dose-only effect, or another doubt; inactive = no such curve, though single readings can be large or run the other way.
SMILES,Pf growth 48h,HCV inhibitor,CHX counter,Shiga inhibitor,HCMV antiviral,Pf growth 96h
Cc1ccc(SCC(=O)Nc2ccc(N3CCN(C)CC3)c(F)c2)c(C)c1,u,u,24.1*,37.2,98.7,u
Cc1cc(Cn2ccnc2)c(C)cc1Cn1ccnc1,13.1µM*,22.5%,-1.5,-8.2,34.9,u
O=S(=O)(c1cccs1)N1CCN(c2ccc(Cl)cc2)CC1,21.0%,-6.4%,-8.9,-4.2,-35.2,6.3%
CN(CC(=O)Nc1ccccc1Cl)C(=O)COC(=O)C1CC1,1.8%,10.9%,x,x,-12.4,u
CSc1ccccc1C(=O)N1CCOCC1,8.5%,3.4%,-2.6,-8.8,29.0,1.8%
CCCC(=O)NC(=S)Nc1ccc(NC(=O)c2cccs2)cc1,u,u,12.2*,25.6,-6.3,x
OC(c1ccc(F)cc1)C(CN1CCOCC1)c1ccccc1 (stereo unspecified),11.7µM*,19.6%,-8.0,-4.2,-1.3,10.4µM*
Cc1ccc(S(=O)(=O)N2CCC(C(=O)NCCCN3CCCC3=O)CC2)cc1C,3.4%,25.5%,-3.5,-13.9,15.7,7.2%
O=C(O)CC1CCCC(c2ccccc2)C1=O (stereo unspecified),-5.6%,-12.1%,1.2,-1.8,18.0,13.1µM*
Cc1cc(C)nc(NC(=NCCc2c[nH]c3ccc(Cl)cc23)NC(=O)c2ccccc2C)n1,x,x,x,x,-31.5,x
COc1ccc(OC)c(NC(=O)Cn2cnc3sc(C)c(S(=O)(=O)N4CCN(c5ccccc5OC)CC4)c3c2=O)c1,x,x,x,x,9.0,x
O=C(Nc1ccncc1)c1cc(-c2cccc(Br)c2)nc2ccccc12,0.928µM*,u,x,x,-9.9,0.828µM*
c1cc2c(cc1NC1CCCCCC1)OCO2,1.4%,18.0%,15.9*,11.4,0.1,u
CCOC(=O)[C@]12CCCC=C1N(Cc1ccccc1)C(=O)[C@H](CC(=O)NCc1ccc(OC)c(OC)c1)C2,x,x,x,x,-2.8,x
O=c1c2cnn(-c3ccccc3)c2nc(-c2cccs2)n1-c1cccc(Cl)c1,13.1µM*,u,-1.6,-2.7,-75.7*,u
Cc1ccc(-c2nnc(Oc3cccc(C)c3)c3ccccc23)cc1,16.4%,-7.8%,4.8,-7.6,-36.1,36.2%
CCC(C)n1cnc2c(c1=O)c1nc3ccccc3nc1n2-c1ccc2c(c1)OCCO2 (stereo unspecified),13.7%,17.0%,-1.2,3.3,-33.0,13.1µM*
COC(=O)c1cc(NC(=O)c2ccc3c(c2)N(Cc2cccc(Cl)c2)C(=O)c2ccccc2S3=O)cc(C(=O)OC)c1 (stereo unspecified),x,x,x,x,-4.0,x
C[C@]12CCCC3=CC(=O)C=C[C@@]31Oc1ccccc1C(=O)C2,x,x,x,x,6.1,x
C=CCn1c(N)cc(=O)nc1SCC(=O)Nc1ccc(C(=O)OCC)cc1,8.1%,4.8%,-4.4,-2.0,-12.1,-17.8%
Oc1cc(Cc2ccccc2)cnc1CN1CCOCC1,2.94µM*,u,0.9,37.9,26.2,u
CC1(NC(=O)Cc2csc(-c3ccc(Cl)cc3)n2)CCS(=O)(=O)C1 (stereo unspecified),x,4.1%,x,x,6.6,x
Cc1ccc(C)c(Cn2c(C3CC(=O)N(c4ccccc4C)C3)nc3ccccc32)c1 (stereo unspecified),x,x,x,x,-15.3,x
COc1ccc(-c2cn3nc(N4CCCC(C(=O)Nc5cc(C)cc(C)c5)C4)sc3n2)cc1 (stereo unspecified),x,x,x,x,0.0,x
CCCCOC(=O)Oc1ccc2c(=O)c(Oc3cccc(C)c3)coc2c1,57.7%,9.9%,35.3*,10.8,u,u
SMILES,Pf growth 48h,HCV inhibitor,CHX counter,Shiga inhibitor,HCMV antiviral,Pf growth 96h
Cc1ccc(S(=O)(=O)N2CCC(=O)N(C(COCc3cccc(C)c3)Cc3ccccc3)CC2)cc1 (stereo unspecified),u,u,-1.3,32.7,-5.7,9.28µM*
Cc1ccc(NC(=O)CCNC(=O)c2ccccc2Cl)cc1S(=O)(=O)N1CCCCCC1,u,u,x,x,-9.1,u
Cn1cccc1/C=N/N1CCN(Cc2ccccc2)CC1,-10.1%,-9.1%,15.2,-1.3,-6.3,14.2%
Cc1cc(N2CCCCCC2)nc2ccccc12,-22.9%,-4.3%,18.7,11.6,-7.3,u
Cc1ccc2c(c1)nnn2C1CCN(S(=O)(=O)c2cccc(S(=O)(=O)N(C)C)c2)CC1,10.4µM*,10µM*,7.6,-21.7,-30.8,u
CCCCCCCNC(=O)C1(CC2CC(c3ccc(Cl)cc3)=NO2)CCN(C(=O)Cc2ccc(F)cc2)CC1 (stereo unspecified),1.2%,15.2%,2.2,-0.5,19.6,11.7µM*
O=C(NCCCCCCNC(=O)ON=C1CCCCC1)ON=C1CCCCC1,x,x,27.4*!,27.2*!,x,x
CC(=O)Nc1ccc(NC(=O)CSc2ccccn2)cc1,10.4%,6.0%,10.1,9.4,u,273.3%
O=C(c1ccc(OC2CCN(CCCc3ccccc3)CC2)cc1)N1CCCC1,x,7.9%,x,x,3.9,x
O=C1c2ccccc2-c2onc3ccc(NCc4ccco4)c1c23,-28.0%,10µM*,12.8*,-6.8,x,24.8%
NS(=O)(=O)c1ccc(CCNCC(=O)N2CCC(Cc3ccccc3)CC2)cc1,5.3%,11.2µM*,-2.0,-5.7,-61.2*,-3.8%
N#C/C(=C\c1cccc(Oc2ccc(C(F)(F)F)cc2[N+](=O)[O-])c1)c1nc2ccccc2[nH]1,u,5.9%,19.4,5.7,32.6,31.7%
Cc1nnc(SCC(=O)Nc2ccc(S(=O)(=O)N3CCCCC3)cc2)s1,-14.8%,19.6%,-1.7,30.8,-64.6*,u
CS(=O)(=O)N(CC(O)CON=C1c2ccccc2-c2ccccc21)c1ccc(F)cc1 (stereo unspecified),u,u,2.1,-14.8,-19.8,u
OC(c1cccc(Cl)c1)c1nc(/C=C/c2ccccc2)cs1 (stereo unspecified),x,x,x,x,42.4,x
C=C(C)COc1ccc(-c2nc(N)ncc2-c2ccc(Br)cc2)c(O)c1,8.28µM*,u,-0.1,3.2,-20.0,u
Cc1sc2ncnc(SCC(=O)NCC3CCCO3)c2c1C (stereo unspecified),0.0%,u,x,x,-21.0,1.0%
COc1cc(/C=N/NC(=O)c2cccnc2)ccc1OS(=O)(=O)c1cc(C)ccc1C,u,u,17.0*,5.7,u,u
C/C=C\c1ccc(OC)cc1,-17.0%,x,x,x,x,7.3%
CN(C)c1ccc(CNC(=O)CCS(=O)(=O)c2ccc3c(c2)n(C)c(=O)c(=O)n3C)cc1,-12.2%,10.4%,-2.9,7.3,x,0.9%
CN(C)CCN1C(=O)c2cccc3cc([N+](=O)[O-])cc(c23)C1=O,x,u,x,x,-97.6*,x
O=C(Nc1nc(-c2cccnc2)cs1)c1ccccc1Cl,u,-25.1%,-2.0,18.2,-14.8,5.1%
CCCc1c(Cc2cccc(F)c2)ncn1CCc1ccccc1OC,x,x,x,x,-61.1*,x
O=C(CCl)NC1CCCc2ccccc21 (stereo unspecified),11.7µM*,13.4%,-1.0,-13.1,-109.4*,48.2%
O=C(Nc1cc(-c2nc3ccccc3o2)ccc1Cl)c1ccc(N2CCCCC2)c([N+](=O)[O-])c1,x,x,x,x,64.6,x
